# From PubChem BioAssay (NCI)
# This is part of a sample that, as a whole, favours compounds with a hit. Of some 79,000 tested, about 15% had one in any assay. Unmarked numbers belong to inactive results. The source made the active and inactive calls. Rule as the data show it: active = growth inhibition above about 70%; inactive = the rest.
# Assay: NCI Yeast Anticancer Drug Screen. Data for the mlh1 strain (AID 171);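 also: 0% = growth of vehicle-treated control cultures of the same strain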
# Conditions: S. cerevisiae mlh1 strain growth inhibition, stronger effect = higher value
# Description: Growth inhibition of yeast strains with defined genetic alterations is measured as a screen for potential anti-cancer activity. Selected strains with alterations in DNA damage repair or cell cycle control were exposed to compounds and growth inhibition was measured relative to vehicle treated controls. The strain used in this assay is mlh1
SMILES,growth inhibition (at 1.2 µM),growth inhibition (at 3.7 µM),growth inhibition (at 11.0 µM),growth inhibition (at 33.0 µM),growth inhibition (at 100.0 µM)
COc1ccccc1C(=O)OCC1CCCN2CCCCC12 (stereo not given),23%,15%,73% (active),91% (active),98% (active)
N#CSc1ccc(S(N)(=O)=O)cc1,-65%,-44%,-33%,8%,64%
Cc1ccc(-c2ccc(Nc3c4ccccc4nc4ccccc34)cc2)cn1,5%,2%,18%,88% (active),72% (active)
c1ccc2c(c1)-c1nc3ccccc3cc1C2N1CCOCC1 (stereo not given),3%,3%,3%,-10%,28%
CC(=O)OCC(=O)C1(O)CCC2C3CCC4CCCCC4(C)C3CCC21C (stereo not given),-2%,-8%,7%,37%,79% (active)
CCCc1cc(C(=O)OCC)cc(CCC)c1O,-4%,-4%,-8%,-8%,98% (active)
N#Cc1ccc(C2NN=CC23C(=O)c2ccccc2OC3c2ccccc2)cc1 (stereo not given),0%,-5%,0%,-2%,4%
CCCCCCCCCCC(=O)Cl,14%,7%,5%,2%,82% (active)
